Structures can show the parent of a compound that is named as a salt.
Assays:
Experiment in all cases: thermal shift delta Tm vs DMSO control; higher = stronger stabilization (binding)
Settings in all cases: 12.5 µM; protein concentration 2 µM
[1] = test system: LOC_OS01G01410-cb001
In short: (§1)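 Compounds dissolved in DMSO were added to purified rice kinase domain constructs, which had been expressed in E. coli, for differential scanning fluorimetry. Each well held 19.5 μl of 2 μM kinase in 100 mM potassium phosphate pH 7.5, 150 mM NaCl, 10% glycerol and 5 × SYPRO Orange. Fluorescence was followed from 25°C to 95°C at a rate of 0.05°C/s. Shifts in Boltzmann-fitted melting temperature are triplicate means relative to DMSO-only protein.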

[2] = test system: LOC_OS01G02750-cb003
In short: as §1

[3] = test system: LOC_OS01G10900-cb004
In short: as §1

[4] = test system: LOC_OS01G13800-cb001
In short: as §1

[5] = test system: LOC_OS01G14860-cb001
In short: as §1

[6] = test system: LOC_OS01G21960-cb002
In short: as §1

[7] = test system: LOC_OS01G39600-cb002
In short: as §1

[8] = test system: LOC_OS01G48390-cb002
In short: as §1

[9] = test system: LOC_OS01G51400-cb002
In short: as §1

[10] = test system: T1, LOC_OS01G52050-cb004
T1 sequence (whole entry): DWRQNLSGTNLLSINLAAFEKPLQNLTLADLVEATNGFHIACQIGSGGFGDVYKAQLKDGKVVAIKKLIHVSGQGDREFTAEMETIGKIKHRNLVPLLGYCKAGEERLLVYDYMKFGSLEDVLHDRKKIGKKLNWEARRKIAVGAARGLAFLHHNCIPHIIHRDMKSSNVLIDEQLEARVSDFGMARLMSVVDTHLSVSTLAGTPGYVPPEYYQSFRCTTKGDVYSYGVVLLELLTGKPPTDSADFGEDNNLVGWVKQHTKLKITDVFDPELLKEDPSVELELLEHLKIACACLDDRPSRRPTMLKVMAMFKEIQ
In short: as §1

[11] = test system: LOC_OS01G57100-cb003
In short: as §1

[12] = test system: LOC_OS01G60330-cb001
In short: as §1

[13] = test system: LOC_OS01G60700-cb002
In short: as §1

[14] = test system: LOC_OS01G63280-cb003
In short: as §1

[15] = test system: LOC_OS01G67340-cb003
In short: as §1

[16] = test system: LOC_OS01G70970-cb002
In short: as §1

[17] = test system: LOC_OS02G07810-cb001
In short: as §1

[18] = test system: LOC_OS02G08530-cb003
In short: as §1

[19] = test system: LOC_OS02G14120-cb001
In short: as §1

[20] = test system: LOC_OS02G17970-cb001
In short: as §1

Compound: CN1CC(O)C2=C/C(=N/NC(N)=O)C(=O)C=C21 (stereo not given) [Carbazochrome]
- thermal shift delta Tm [1]: 0.3 °C
- thermal shift delta Tm [2]: 0.81 °C
- thermal shift delta Tm [3]: -0.04 °C
- thermal shift delta Tm [4]: -0.31 °C
- thermal shift delta Tm [5]: 0.31 °C
- thermal shift delta Tm [6]: 0.23 °C
- thermal shift delta Tm [7]: 0.14 °C
- thermal shift delta Tm [8]: -0.01 °C
- thermal shift delta Tm [9]: 0.5 °C
- thermal shift delta Tm [10]: -1.17 °C
- thermal shift delta Tm [11]: -0.08 °C
- thermal shift delta Tm [12]: 0.07 °C
- thermal shift delta Tm [13]: 0.11 °C
- thermal shift delta Tm [14]: -0.22 °C
- thermal shift delta Tm [15]: -0.39 °C
- thermal shift delta Tm [16]: 0.31 °C
- thermal shift delta Tm [17]: -0.8 °C
- thermal shift delta Tm [18]: 0.45 °C
- thermal shift delta Tm [19]: 0.37 °C
- thermal shift delta Tm [20]: -0.48 °C

Compound: Cn1c(=O)c(F)c(Nc2ccc(I)cc2F)c2c(=O)n(C[C@@H](O)CO)cnc21
- thermal shift delta Tm [1]: 0.56 °C
- thermal shift delta Tm [2]: -0.22 °C
- thermal shift delta Tm [3]: 0.49 °C
- thermal shift delta Tm [4]: 0.43 °C
- thermal shift delta Tm [5]: 0.33 °C
- thermal shift delta Tm [6]: 0.97 °C
- thermal shift delta Tm [7]: 0.25 °C
- thermal shift delta Tm [8]: 0.55 °C
- thermal shift delta Tm [9]: 0.57 °C
- thermal shift delta Tm [10]: 0.27 °C
- thermal shift delta Tm [11]: 3.09 °C
- thermal shift delta Tm [12]: 1.03 °C
- thermal shift delta Tm [13]: 1.02 °C
- thermal shift delta Tm [14]: 0.11 °C
- thermal shift delta Tm [15]: 0.29 °C
- thermal shift delta Tm [16]: 0.22 °C
- thermal shift delta Tm [17]: 1.5 °C
- thermal shift delta Tm [18]: 0.9 °C
- thermal shift delta Tm [19]: 0.98 °C
- thermal shift delta Tm [20]: 1.05 °C

Compound: CC(C)(O)CNc1ncc(-c2ccnc(Nc3ccnc(Cl)c3)n2)c(CC2CC2)n1
- thermal shift delta Tm [1]: 0.77 °C
- thermal shift delta Tm [2]: 0.82 °C
- thermal shift delta Tm [3]: 4.56 °C
- thermal shift delta Tm [4]: -0.19 °C
- thermal shift delta Tm [5]: 2.06 °C
- thermal shift delta Tm [6]: 0.91 °C
- thermal shift delta Tm [7]: -0.42 °C
- thermal shift delta Tm [8]: 0.33 °C
- thermal shift delta Tm [9]: 0.19 °C
- thermal shift delta Tm [10]: 0.5 °C
- thermal shift delta Tm [11]: 0.99 °C
- thermal shift delta Tm [12]: 1.94 °C
- thermal shift delta Tm [13]: 0.32 °C
- thermal shift delta Tm [14]: -0.09 °C
- thermal shift delta Tm [15]: 0.66 °C
- thermal shift delta Tm [16]: 0.37 °C
- thermal shift delta Tm [17]: 0.23 °C
- thermal shift delta Tm [18]: 0.89 °C
- thermal shift delta Tm [19]: 1.97 °C
- thermal shift delta Tm [20]: -0.17 °C

Compound: O=C1Cc2c([nH]c3ccc(Br)cc23)-c2ccccc2N1 [Kenpaullone]
- thermal shift delta Tm [1]: 1.3 °C
- thermal shift delta Tm [2]: 3.93 °C
- thermal shift delta Tm [3]: 3.23 °C
- thermal shift delta Tm [4]: 1.78 °C
- thermal shift delta Tm [5]: 7.46 °C
- thermal shift delta Tm [6]: 1.74 °C
- thermal shift delta Tm [7]: 2.16 °C
- thermal shift delta Tm [8]: 3.44 °C
- thermal shift delta Tm [9]: 0.72 °C
- thermal shift delta Tm [10]: 5.21 °C
- thermal shift delta Tm [11]: 0.8 °C
- thermal shift delta Tm [12]: 2.91 °C
- thermal shift delta Tm [13]: 0.89 °C
- thermal shift delta Tm [14]: 3.38 °C
- thermal shift delta Tm [15]: 1.58 °C
- thermal shift delta Tm [16]: 5.88 °C
- thermal shift delta Tm [17]: 1.24 °C
- thermal shift delta Tm [18]: 1.62 °C
- thermal shift delta Tm [19]: 2.5 °C
- thermal shift delta Tm [20]: 2.97 °C

Compound: O=C(NOCC1CC1)c1ccc(F)c(F)c1Nc1ccc(I)cc1Cl
- thermal shift delta Tm [1]: 1.01 °C
- thermal shift delta Tm [2]: 11.3 °C
- thermal shift delta Tm [3]: 1.62 °C
- thermal shift delta Tm [4]: 0.71 °C
- thermal shift delta Tm [5]: 1.37 °C
- thermal shift delta Tm [6]: 1.16 °C
- thermal shift delta Tm [7]: 1.41 °C
- thermal shift delta Tm [8]: 1.28 °C
- thermal shift delta Tm [9]: 0.54 °C
- thermal shift delta Tm [10]: 2.25 °C
- thermal shift delta Tm [11]: 2.41 °C
- thermal shift delta Tm [12]: 2.82 °C
- thermal shift delta Tm [13]: 2.16 °C
- thermal shift delta Tm [14]: 0.93 °C
- thermal shift delta Tm [15]: 0.18 °C
- thermal shift delta Tm [16]: 1.09 °C
- thermal shift delta Tm [17]: 1.23 °C
- thermal shift delta Tm [18]: 1.11 °C
- thermal shift delta Tm [19]: 1.97 °C
- thermal shift delta Tm [20]: 1.54 °C

Compound: C#Cc1cccc(Nc2ncnc3cc4c(cc23)OCCOCCOCCO4)c1 [Icotinib]
- thermal shift delta Tm [1]: -0.52 °C
- thermal shift delta Tm [2]: 0.8 °C
- thermal shift delta Tm [3]: 0.96 °C
- thermal shift delta Tm [4]: 0.01 °C
- thermal shift delta Tm [5]: 0.16 °C
- thermal shift delta Tm [6]: 0.74 °C
- thermal shift delta Tm [7]: 2.84 °C
- thermal shift delta Tm [8]: 2.19 °C
- thermal shift delta Tm [9]: 0.45 °C
- thermal shift delta Tm [10]: 0.36 °C
- thermal shift delta Tm [11]: 2.43 °C
- thermal shift delta Tm [12]: 0.51 °C
- thermal shift delta Tm [13]: 1.16 °C
- thermal shift delta Tm [14]: 0.89 °C
- thermal shift delta Tm [15]: 0.11 °C
- thermal shift delta Tm [16]: 0.61 °C
- thermal shift delta Tm [17]: 0.45 °C
- thermal shift delta Tm [18]: 1.31 °C
- thermal shift delta Tm [19]: 2.16 °C
- thermal shift delta Tm [20]: 1.61 °C

Compound: CC(C)(C)Cn1c(N)nc2ccc(-c3[nH]c(C(C)(C)C)nc3-c3ccc(F)cc3)nc21
- thermal shift delta Tm [1]: 0.51 °C
- thermal shift delta Tm [2]: -0.68 °C
- thermal shift delta Tm [3]: 0 °C
- thermal shift delta Tm [4]: -0.49 °C
- thermal shift delta Tm [5]: -0.02 °C
- thermal shift delta Tm [6]: -0.11 °C
- thermal shift delta Tm [7]: -0.5 °C
- thermal shift delta Tm [8]: 1.19 °C
- thermal shift delta Tm [9]: -0.1 °C
- thermal shift delta Tm [10]: -0.09 °C
- thermal shift delta Tm [11]: -3.53 °C
- thermal shift delta Tm [12]: -0.79 °C
- thermal shift delta Tm [13]: 0.1 °C
- thermal shift delta Tm [14]: -0.16 °C
- thermal shift delta Tm [15]: 0.92 °C
- thermal shift delta Tm [16]: -0.04 °C
- thermal shift delta Tm [17]: -0.18 °C
- thermal shift delta Tm [18]: 0.38 °C
- thermal shift delta Tm [19]: -1.12 °C
- thermal shift delta Tm [20]: -0.24 °C

Compound: O=C(Nc1cccc(Cl)c1)Nc1ncc(CCNc2ncnc3ccsc23)s1 [SNS-314 Mesylate]
- thermal shift delta Tm [1]: 3.62 °C
- thermal shift delta Tm [2]: 3.42 °C
- thermal shift delta Tm [3]: 2.72 °C
- thermal shift delta Tm [4]: 0.91 °C
- thermal shift delta Tm [5]: 2.61 °C
- thermal shift delta Tm [6]: 2.26 °C
- thermal shift delta Tm [7]: 2.71 °C
- thermal shift delta Tm [8]: 1.79 °C
- thermal shift delta Tm [9]: 0.41 °C
- thermal shift delta Tm [10]: 4.19 °C
- thermal shift delta Tm [11]: 2.62 °C
- thermal shift delta Tm [12]: 3.98 °C
- thermal shift delta Tm [13]: 1.44 °C
- thermal shift delta Tm [14]: 2.76 °C
- thermal shift delta Tm [15]: 0.53 °C
- thermal shift delta Tm [16]: 1.48 °C
- thermal shift delta Tm [17]: 2.27 °C
- thermal shift delta Tm [18]: 2.1 °C
- thermal shift delta Tm [19]: 4.25 °C
- thermal shift delta Tm [20]: 1.27 °C

Compound: C[C@@H]1CN(CC(=O)Nc2ccc3c(c2)Cc2cccc(-c4cc(=O)cc(N5CCOCC5)o4)c2S3)C[C@H](C)O1
- thermal shift delta Tm [1]: 0.15 °C
- thermal shift delta Tm [2]: 1.53 °C
- thermal shift delta Tm [3]: 0.85 °C
- thermal shift delta Tm [4]: 0.28 °C
- thermal shift delta Tm [5]: 1.89 °C
- thermal shift delta Tm [6]: 0.63 °C
- thermal shift delta Tm [7]: -0.34 °C
- thermal shift delta Tm [8]: 0.3 °C
- thermal shift delta Tm [9]: 0.05 °C
- thermal shift delta Tm [10]: 0.42 °C
- thermal shift delta Tm [11]: 1.01 °C
- thermal shift delta Tm [12]: 0.66 °C
- thermal shift delta Tm [13]: 0.34 °C
- thermal shift delta Tm [14]: 0.3 °C
- thermal shift delta Tm [15]: 0 °C
- thermal shift delta Tm [16]: -0.1 °C
- thermal shift delta Tm [17]: 0.97 °C
- thermal shift delta Tm [18]: 0.73 °C
- thermal shift delta Tm [19]: 0.18 °C
- thermal shift delta Tm [20]: 0.49 °C

— the supplement of paper PMC9694430
